# B1: unnamed (peptide)
# chain: VNIPSPSSSPPPIPK
# B2: unnamed (peptide)
# chain: VTHRLRISIPGITGR
# Target: AgAbp1
# Experiment: SPOT peptide array binding signal intensity (averaged, normalized) (arbitrary units (background-subtracted, floor 0; scale differs between SH3 domains)); higher = stronger binding of the SH3 domain to the peptide
# How it was run: (§1)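 Detection of bound protein relied on anti-GST antibody, an HRP anti-mouse secondary and luminol, with imaging and quantification in Genespotter. The bound protein was GST-fused SH3 domains from four yeast species, incubated at 10 μg/ml overnight at 4°C in TBS-based blocking buffer on cellulose membranes carrying synthetic 15-mer peptides with cysteines replaced by serines. Binding signal is normalized, background-subtracted spot intensity averaged over replicates, in arbitrary units that differ between domains.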
row,Binder,SPOT peptide array binding signal intensity
1,B1,8
2,B2,9

# Target: AgBbc1
# Experiment: as above
# How it was run: as §1
row,Binder,SPOT peptide array binding signal intensity
1,B1,≤ 0
2,B2,193

# Target: AgBem1-D1
# Experiment: as above
# How it was run: as §1
row,Binder,SPOT peptide array binding signal intensity
1,B1,28
2,B2,126

# Target: AgBzz1-D1
# Experiment: as above
# How it was run: as §1
row,Binder,SPOT peptide array binding signal intensity
1,B1,≤ 0
2,B2,58

# Target: AgBzz1-D2
# Experiment: as above
# How it was run: as §1
row,Binder,SPOT peptide array binding signal intensity
1,B1,5
2,B2,136

# Target: AgCyk3
# Experiment: as above
# How it was run: as §1
row,Binder,SPOT peptide array binding signal intensity
1,B1,0.5
2,B2,25

# Target: AgFus1
# Experiment: as above
# How it was run: as §1
row,Binder,SPOT peptide array binding signal intensity
1,B1,0.5
2,B2,1200

# Target: AgHof1
# Experiment: as above
# How it was run: as §1
row,Binder,SPOT peptide array binding signal intensity
1,B1,≤ 0
2,B2,20.8

# Target: AgHse1
# Experiment: as above
# How it was run: as §1
row,Binder,SPOT peptide array binding signal intensity
1,B1,20.5
2,B2,650

# Target: AgLsb1
# Experiment: as above
# How it was run: as §1
row,Binder,SPOT peptide array binding signal intensity
1,B1,≤ 0
2,B2,4.5

# Target: AgLsb4
# Experiment: as above
# How it was run: as §1
row,Binder,SPOT peptide array binding signal intensity
1,B1,≤ 0
2,B2,430

# Target: AgMyo5
# Experiment: as above
# How it was run: as §1
row,Binder,SPOT peptide array binding signal intensity
1,B1,2570
2,B2,1.75

# Target: AgNbp2
# Experiment: as above
# How it was run: as §1
row,Binder,SPOT peptide array binding signal intensity
1,B1,≤ 0
2,B2,123

# Target: AgRvs167
# Experiment: as above
# How it was run: as §1
row,Binder,SPOT peptide array binding signal intensity
1,B1,0.5
2,B2,20

# Target: AgSho1
# Experiment: as above
# How it was run: as §1
row,Binder,SPOT peptide array binding signal intensity
1,B1,≤ 0
2,B2,146

# Target: AgSla1-D1-D2
# Experiment: as above
# How it was run: as §1
row,Binder,SPOT peptide array binding signal intensity
1,B1,8
2,B2,88

# Target: AgSla1-D3
# Experiment: as above
# How it was run: as §1
row,Binder,SPOT peptide array binding signal intensity
1,B1,≤ 0
2,B2,3

# Target: CaAbp1-D1
# Experiment: as above
# How it was run: as §1
row,Binder,SPOT peptide array binding signal intensity
1,B1,5
2,B2,286

# Target: CaAbp1-D2
# Experiment: as above
# How it was run: as §1
row,Binder,SPOT peptide array binding signal intensity
1,B1,9
2,B2,146

# Target: CaBbc1
# Experiment: as above
# How it was run: as §1
row,Binder,SPOT peptide array binding signal intensity
1,B1,≤ 0
2,B2,234

# Target: CaBem1-D1
# Experiment: as above
# How it was run: as §1
row,Binder,SPOT peptide array binding signal intensity
1,B1,10
2,B2,36

# Target: CaBzz1-D1
# Experiment: as above
# How it was run: as §1
row,Binder,SPOT peptide array binding signal intensity
1,B1,34
2,B2,252

# Target: CaBzz1-D2
# Experiment: as above
# How it was run: as §1
row,Binder,SPOT peptide array binding signal intensity
1,B1,4.75
2,B2,114

# Target: CaCyk3
# Experiment: as above
# How it was run: as §1
row,Binder,SPOT peptide array binding signal intensity
1,B1,≤ 0
2,B2,39.5

# Target: CaFus1
# Experiment: as above
# How it was run: as §1
row,Binder,SPOT peptide array binding signal intensity
1,B1,47.5
2,B2,1410

# Target: CaHof1
# Experiment: as above
# How it was run: as §1
row,Binder,SPOT peptide array binding signal intensity
1,B1,0.5
2,B2,1.75

# Target: CaHse1
# Experiment: as above
# How it was run: as §1
row,Binder,SPOT peptide array binding signal intensity
1,B1,≤ 0
2,B2,56.8

# Target: CaLsb1
# Experiment: as above
# How it was run: as §1
row,Binder,SPOT peptide array binding signal intensity
1,B1,≤ 0
2,B2,1.25

# Target: CaLsb4
# Experiment: as above
# How it was run: as §1
row,Binder,SPOT peptide array binding signal intensity
1,B1,≤ 0
2,B2,47.5

# Target: CaMyo5
# Experiment: as above
# How it was run: as §1
row,Binder,SPOT peptide array binding signal intensity
1,B1,1400
2,B2,34

# Target: CaNbp2
# Experiment: as above
# How it was run: as §1
row,Binder,SPOT peptide array binding signal intensity
1,B1,19.5
2,B2,882

# Target: CaRvs167
# Experiment: as above
# How it was run: as §1
row,Binder,SPOT peptide array binding signal intensity
1,B1,≤ 0
2,B2,640

# Target: CaRvs167-3
# Experiment: as above
# How it was run: as §1
row,Binder,SPOT peptide array binding signal intensity
1,B1,2.25
2,B2,2060

# Target: CaSho1
# Experiment: as above
# How it was run: as §1
row,Binder,SPOT peptide array binding signal intensity
1,B1,2
2,B2,1000

# Target: CaSla1-D1-D2
# Experiment: as above
# How it was run: as §1
row,Binder,SPOT peptide array binding signal intensity
1,B1,≤ 0
2,B2,16

# Target: CaSla1-D3
# Experiment: as above
# How it was run: as §1
row,Binder,SPOT peptide array binding signal intensity
1,B1,1.25
2,B2,252

# Target: ScAbp1
# Experiment: as above
# How it was run: as §1
row,Binder,SPOT peptide array binding signal intensity
1,B1,≤ 0
2,B2,9

# Target: ScBbc1
# Experiment: as above
# How it was run: as §1
row,Binder,SPOT peptide array binding signal intensity
1,B1,1
2,B2,16.2

# Target: ScBem1-D1
# Experiment: as above
# How it was run: as §1
row,Binder,SPOT peptide array binding signal intensity
1,B1,≤ 0
2,B2,33.5

# Target: ScBzz1-D1
# Experiment: as above
# How it was run: as §1
row,Binder,SPOT peptide array binding signal intensity
1,B1,≤ 0
2,B2,44.5

# Target: ScBzz1-D2
# Experiment: as above
# How it was run: as §1
row,Binder,SPOT peptide array binding signal intensity
1,B1,6
2,B2,374

# Target: ScCyk3
# Experiment: as above
# How it was run: as §1
row,Binder,SPOT peptide array binding signal intensity
1,B1,≤ 0
2,B2,82

# Target: ScFus1
# Experiment: as above
# How it was run: as §1
row,Binder,SPOT peptide array binding signal intensity
1,B1,≤ 0
2,B2,1730

# Target: ScHof1
# Experiment: as above
# How it was run: as §1
row,Binder,SPOT peptide array binding signal intensity
1,B1,≤ 0
2,B2,1

# Target: ScHse1
# Experiment: as above
# How it was run: as §1
row,Binder,SPOT peptide array binding signal intensity
1,B1,35
2,B2,1450

# Target: ScLsb1
# Experiment: as above
# How it was run: as §1
row,Binder,SPOT peptide array binding signal intensity
1,B1,≤ 0
2,B2,65

# Target: ScLsb2
# Experiment: as above
# How it was run: as §1
row,Binder,SPOT peptide array binding signal intensity
1,B1,≤ 0
2,B2,25

# Target: ScLsb3
# Experiment: as above
# How it was run: as §1
row,Binder,SPOT peptide array binding signal intensity
1,B1,≤ 0
2,B2,327

# Target: ScLsb4
# Experiment: as above
# How it was run: as §1
row,Binder,SPOT peptide array binding signal intensity
1,B1,≤ 0
2,B2,42

# Target: ScMyo3
# Experiment: as above
# How it was run: as §1
row,Binder,SPOT peptide array binding signal intensity
1,B1,3090
2,B2,≤ 0

# Target: ScMyo5
# Experiment: as above
# How it was run: as §1
row,Binder,SPOT peptide array binding signal intensity
1,B1,2780
2,B2,1.75

# Target: ScNbp2
# Experiment: as above
# How it was run: as §1
row,Binder,SPOT peptide array binding signal intensity
1,B1,6
2,B2,295

# Target: ScPex13
# Experiment: as above
# How it was run: as §1
row,Binder,SPOT peptide array binding signal intensity
1,B1,≤ 0
2,B2,7.5

# Target: ScRvs167
# Experiment: as above
# How it was run: as §1
row,Binder,SPOT peptide array binding signal intensity
1,B1,≤ 0
2,B2,45.2

# Target: ScSho1
# Experiment: as above
# How it was run: as §1
row,Binder,SPOT peptide array binding signal intensity
1,B1,1.5
2,B2,946

# Target: ScSla1-D1-D2
# Experiment: as above
# How it was run: as §1
row,Binder,SPOT peptide array binding signal intensity
1,B1,2.5
2,B2,159

# Target: ScSla1-D3
# Experiment: as above
# How it was run: as §1
row,Binder,SPOT peptide array binding signal intensity
1,B1,≤ 0
2,B2,46

# Target: SpAbp1-D1
# Experiment: as above
# How it was run: as §1
row,Binder,SPOT peptide array binding signal intensity
1,B1,1
2,B2,95.5

# Target: SpBbc1
# Experiment: as above
# How it was run: as §1
row,Binder,SPOT peptide array binding signal intensity
1,B1,≤ 0
2,B2,32.8

# Target: SpBzz1-D1
# Experiment: as above
# How it was run: as §1
row,Binder,SPOT peptide array binding signal intensity
1,B1,80.5
2,B2,396

# Target: SpBzz1-D2
# Experiment: as above
# How it was run: as §1
row,Binder,SPOT peptide array binding signal intensity
1,B2,≤ 0

# Target: SpCyk3
# Experiment: as above
# How it was run: as §1
row,Binder,SPOT peptide array binding signal intensity
1,B2,9

# Target: SpHof1
# Experiment: as above
# How it was run: as §1
row,Binder,SPOT peptide array binding signal intensity
1,B2,353

# Target: SpHof1-2
# Experiment: as above
# How it was run: as §1
row,Binder,SPOT peptide array binding signal intensity
1,B2,71

# Target: SpHof1-3
# Experiment: as above
# How it was run: as §1
row,Binder,SPOT peptide array binding signal intensity
1,B2,594

# Target: SpHse1
# Experiment: as above
# How it was run: as §1
row,Binder,SPOT peptide array binding signal intensity
1,B2,526

# Target: SpLsb1
# Experiment: as above
# How it was run: as §1
row,Binder,SPOT peptide array binding signal intensity
1,B2,8.25

# Target: SpLsb4
# Experiment: as above
# How it was run: as §1
row,Binder,SPOT peptide array binding signal intensity
1,B2,42

# Target: SpMyo1
# Experiment: as above
# How it was run: as §1
row,Binder,SPOT peptide array binding signal intensity
1,B2,1

# Target: SpNbp2
# Experiment: as above
# How it was run: as §1
row,Binder,SPOT peptide array binding signal intensity
1,B2,1510

# Target: SpPex13
# Experiment: as above
# How it was run: as §1
row,Binder,SPOT peptide array binding signal intensity
1,B2,17

# Target: SpRvs167
# Experiment: as above
# How it was run: as §1
row,Binder,SPOT peptide array binding signal intensity
1,B2,68.8

# Target: SpSla1-D1-D2
# Experiment: as above
# How it was run: as §1
row,Binder,SPOT peptide array binding signal intensity
1,B2,≤ 0

# Target: SpSla1-D3
# Experiment: as above
# How it was run: as §1
row,Binder,SPOT peptide array binding signal intensity
1,B2,10

# Reference: the supplement of paper PMC4466140
